PME-1 primary = blocks human protein phosphatase methylesterase 1; recombinant PME-1, FP-Rh probe fluorescence polarization; inhibition, % at 5.9 µM; 320,000 compounds, 0.53% hits;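 active = inhibition above the campaign mean of all compounds plus 3 SD, cut at about 26% in these data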;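 note: competitive labeling of PME-1 active site by serine hydrolase directed probe; inhibitors block probe labeling so polarization falls and inhibition rises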
Target sequence (Q9Y570 whole entry, looked up): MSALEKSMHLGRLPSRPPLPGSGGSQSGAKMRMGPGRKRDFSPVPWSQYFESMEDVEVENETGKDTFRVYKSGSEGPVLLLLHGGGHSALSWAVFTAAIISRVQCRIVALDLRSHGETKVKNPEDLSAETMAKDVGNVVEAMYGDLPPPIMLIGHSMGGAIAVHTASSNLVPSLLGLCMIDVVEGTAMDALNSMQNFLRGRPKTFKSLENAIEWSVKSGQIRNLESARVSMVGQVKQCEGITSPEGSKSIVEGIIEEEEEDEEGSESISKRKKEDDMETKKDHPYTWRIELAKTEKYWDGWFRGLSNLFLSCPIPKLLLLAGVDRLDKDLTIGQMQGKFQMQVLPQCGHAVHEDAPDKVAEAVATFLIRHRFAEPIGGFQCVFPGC
PAFAH2 inh = inhibitors of human PAFAH2 | recombinant PAFAH2, FP-rhodamine activity probe, fluorescence polarization | inhibition, % at 3.39 µM | 340,000 compounds, 0.99% hits | AID 492956;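 active = inhibition above the mean over all tested compounds plus 3 SD, cut at about 30% in these data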;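 note: inhibitors block probe labeling of enzyme so polarization drops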
PAFAH1B2 inh = PAFAH1B2 (human) inhibition | inhibition, % at 3.39 µM | P68402 | 340,000 compounds, 1.2% hits | recombinant PAFAH1B2, FP-rhodamine activity probe, fluorescence polarization;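 active = inhibition above the mean of all tested compounds plus 3 SD, cut at about 24% in these data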
Target sequence (P68402 whole entry, looked up): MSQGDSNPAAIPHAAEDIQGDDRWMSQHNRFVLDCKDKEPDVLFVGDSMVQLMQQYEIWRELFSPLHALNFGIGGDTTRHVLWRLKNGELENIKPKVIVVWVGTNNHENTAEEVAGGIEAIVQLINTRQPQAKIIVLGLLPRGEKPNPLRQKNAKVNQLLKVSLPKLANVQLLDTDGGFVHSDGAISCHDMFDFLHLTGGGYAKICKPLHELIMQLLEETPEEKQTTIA
pPAFAH FP inh = pPAFAH (human) enzyme inhibition | inhibition, % at 3.39 µM | AID 463082 | recombinant pPAFAH, FP-rhodamine probe fluorescence polarization | 330,000 compounds, 1.5% hits;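 active = inhibition above the mean inhibition across the screen plus 3 SD, cut at about 25% in these data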;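 note: inhibitors block binding of the rhodamine activity-based probe so polarization drops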
PAFAH1B3 inh = inhibitors of human PAFAH1B3 | Q15102 | recombinant PAFAH1B3, FP-rhodamine probe, fluorescence polarization | 340,000 compounds, 0.28% hits | inhibition, % at 3.39 µM;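 active = inhibition above the screen-wide average of all tested compounds plus 3 SD, cut at about 25% in these data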
Fam108B counter = blocks mouse Fam108B hydrolase in RBBP9 counter-screen; 300,000 compounds, 0.33% hits; recombinant Fam108B, FP-Rh probe fluorescence polarization; inhibition, % at 9.51 µM; AID 1947;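 active = inhibition above the screen mean inhibition plus 3 SD, computed separately per campaign, cut at about 18% in these data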;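 note: inhibitors lower polarization as less probe binds the enzyme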
Fam108b confirm = Fam108b (mouse) hydrolase inhibition, confirmation assay; AID 1978; shares compounds with Fam108B counter; recombinant Fam108b, FP-Rh probe fluorescence polarization; 930 compounds, 44% hits; inhibition, % at 9.51 µM;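 active = inhibition above a limit from the primary screen, the mean over all compounds plus 3 SD, cut at about 19% in these data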;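 note: inhibitors free the probe so polarization falls as inhibition rises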
Fam108b ABPP HTS = mouse ABHD17B inhibition. shares compounds with Fam108B counter. recombinant Fam108b, gel-based ABPP, fluorophosphonate probe. inhibition, % at 20 µM. 260 compounds, 44% hits; in the data active = inhibition above about 40%
Hits are given with their value. Shown are actives, neighbours in structure and some others; about 2.8% of the full set was active somewhere.

`COC(=O)c1c(NC(=O)CCl)sc(C(=O)N2CCOCC2)c1C` gave PME-1 primary inactive, PAFAH2 inh inactive, PAFAH1B2 inh inactive, pPAFAH FP inh inactive, PAFAH1B3 inh inactive and Fam108B counter inactive.
O=C(CN1C(=O)c2ccccc2S1(=O)=O)Nc1ccc([N+](=O)[O-])cc1 was read as PAFAH2 inh inactive, PAFAH1B2 inh inactive, pPAFAH FP inh inactive and PAFAH1B3 inh inactive.
For CCc1cccc2cc3c(N)c(C(=O)Nc4ccc(S(=O)(=O)N5CCCC5)cc4)sc3nc12 the results were PME-1 primary 38, PAFAH2 inh inactive, PAFAH1B2 inh inactive, pPAFAH FP inh inactive, PAFAH1B3 inh inactive, Fam108B counter 54 and Fam108b confirm inactive.
Screening CCOC(=O)c1c(NC(=O)Nc2ccccc2)sc(C)c1C returned PME-1 primary inactive, PAFAH2 inh inactive, PAFAH1B2 inh inactive, pPAFAH FP inh inactive, PAFAH1B3 inh inactive, Fam108B counter 22 and Fam108b confirm inactive.
Screening COc1cc2c(cc1NC(=O)Nc1ccccc1)oc1ccccc12 returned PME-1 primary 31, PAFAH2 inh inactive, PAFAH1B2 inh inactive, pPAFAH FP inh inactive, PAFAH1B3 inh inactive, Fam108B counter 33, Fam108b confirm 43 and Fam108b ABPP HTS 90.
O=C(/C=C/c1ccccc1)C1C(=O)c2ccccc2C1=O was read as PME-1 primary inactive, PAFAH2 inh inactive, PAFAH1B2 inh inactive, pPAFAH FP inh inactive, PAFAH1B3 inh inactive and Fam108B counter inactive.
For Cc1cccc2c(N=Nc3ccc(S(=O)(=O)Nc4cccc(Cl)c4)cc3[N+](=O)[O-])c(O)[nH]c12 the results were PME-1 primary 32, PAFAH2 inh inactive, PAFAH1B2 inh 26, pPAFAH FP inh 28, PAFAH1B3 inh inactive, Fam108B counter 36 and Fam108b confirm 28.
`Cc1ccc(NCc2ccccc2F)cc1` gave PME-1 primary inactive, PAFAH2 inh inactive, PAFAH1B2 inh inactive, pPAFAH FP inh inactive, PAFAH1B3 inh inactive, Fam108B counter 19 and Fam108b confirm inactive.
`CCn1c2ccccc2c2cc(NC(=O)c3cc(OC)c(OC)c(OC)c3)ccc21` gave PME-1 primary inactive, PAFAH2 inh inactive, PAFAH1B2 inh inactive, pPAFAH FP inh inactive, PAFAH1B3 inh inactive, Fam108B counter 19 and Fam108b confirm inactive.
For Cn1nc(-c2ccccn2)nc2c(=O)n(C)c(=O)nc1-2 the results were PME-1 primary 36, PAFAH2 inh 59, PAFAH1B2 inh 32, pPAFAH FP inh inactive, PAFAH1B3 inh 68, Fam108B counter 62, Fam108b confirm 86 and Fam108b ABPP HTS inactive.
`COc1ccc(Nc2nc(-c3cccs3)nc3ccccc23)cc1` gave PME-1 primary inactive, PAFAH2 inh inactive, PAFAH1B2 inh inactive, pPAFAH FP inh inactive, PAFAH1B3 inh inactive, Fam108B counter 28 and Fam108b confirm inactive.
`C=CCNC(=S)NCCCCC1NC(=S)N(CC=C)C1=O` (configuration not stated) gave PME-1 primary inactive, PAFAH2 inh inactive, PAFAH1B2 inh inactive, pPAFAH FP inh inactive, PAFAH1B3 inh inactive and Fam108B counter inactive.
CC(Sc1ccccc1)C(=O)NCC1COc2ccccc2O1 (configuration not stated) was read as PME-1 primary inactive, PAFAH2 inh inactive, PAFAH1B2 inh inactive, pPAFAH FP inh inactive, PAFAH1B3 inh inactive and Fam108B counter inactive.
Screening O=C(COC(=O)c1ccc(Cl)nc1)Nc1ccc2ccccc2c1 returned PAFAH2 inh inactive, PAFAH1B2 inh inactive and PAFAH1B3 inh inactive.
`O=[N+]([O-])c1ccc(-c2nc(Nc3ccc(O)cc3)c3ccccc3n2)cc1` gave PAFAH2 inh inactive, PAFAH1B2 inh inactive and PAFAH1B3 inh inactive.
CCOc1ccc(CNC(=O)CCC(=O)n2ncc3ccc(Cl)cc32)cc1 was read as PME-1 primary inactive, PAFAH2 inh inactive, PAFAH1B2 inh inactive, pPAFAH FP inh inactive, PAFAH1B3 inh inactive and Fam108B counter inactive.
Screening O=C(O)c1cc(O)c2c(c1)[C@@H]([C@H]1c3cc(C(=O)O)cc(O)c3C(=O)c3c(O[C@@H]4O[C@H](CO)[C@@H](O)[C@H](O)[C@H]4O)cccc31)c1cccc(OC3O[C@H](CO)[C@@H](O)[C@H](O)[C@H]3O)c1C2=O (some centres not stated) returned PME-1 primary 74, PAFAH2 inh 86, PAFAH1B2 inh 78, pPAFAH FP inh 97, PAFAH1B3 inh 76, Fam108B counter 99 and Fam108b confirm 116.
`O=C1C=CC(=O)N1c1ccc2c(c1)C(NC(=O)C(F)(F)F)c1ccccc1-2` (configuration not stated) gave PAFAH2 inh inactive, PAFAH1B2 inh inactive and PAFAH1B3 inh inactive.
For COc1ccccc1/C=C1\S/C(=N/NC(=O)c2cccc(Br)c2)NC1=O the results were PME-1 primary inactive, PAFAH2 inh 41, PAFAH1B2 inh inactive, pPAFAH FP inh inactive, PAFAH1B3 inh inactive, Fam108B counter 21 and Fam108b confirm inactive.
For O=C(CSc1ccccc1)N1CCN(C(=O)c2ccco2)CC1 the results were PME-1 primary inactive, PAFAH2 inh inactive, PAFAH1B2 inh inactive, pPAFAH FP inh inactive, PAFAH1B3 inh inactive and Fam108B counter inactive.
S=C(NCc1ccccc1)NCc1cccc(CNC(=S)NCc2ccccc2)c1 was read as PME-1 primary 35, PAFAH2 inh inactive, PAFAH1B2 inh inactive, pPAFAH FP inh inactive, PAFAH1B3 inh inactive, Fam108B counter 36 and Fam108b confirm 25.
For c1ccc(-[n+]2nc(Nc3cccc4ccccc34)sc2-c2c3ccccc3cc3ccccc23)cc1 the results were PME-1 primary inactive, PAFAH2 inh inactive, PAFAH1B2 inh inactive, pPAFAH FP inh inactive, PAFAH1B3 inh inactive and Fam108B counter inactive.
`Oc1ccc(/C=N/Nc2nc(-c3cccnc3)nc3ccccc23)c(O)c1` gave PME-1 primary 52, PAFAH2 inh inactive, PAFAH1B2 inh inactive, pPAFAH FP inh 25, PAFAH1B3 inh inactive, Fam108B counter 52 and Fam108b confirm inactive.
`Cc1cccc2cc3c(N)c(C(=O)Nc4ccc(N5CCOCC5)cc4)sc3nc12` gave PME-1 primary inactive, PAFAH2 inh inactive, PAFAH1B2 inh inactive, pPAFAH FP inh inactive, PAFAH1B3 inh inactive, Fam108B counter 20 and Fam108b confirm inactive.
`OC(CNCC1CCCO1)Cn1c2ccccc2c2ccccc21` (configuration not stated) gave PME-1 primary inactive, PAFAH2 inh inactive, PAFAH1B2 inh inactive, pPAFAH FP inh inactive, PAFAH1B3 inh inactive and Fam108B counter inactive.
COc1ccc(CC(=O)OCC(=O)Nc2ccc(Cl)c(S(=O)(=O)N(C)C)c2)cc1 was read as PME-1 primary inactive, PAFAH2 inh inactive, PAFAH1B2 inh inactive, pPAFAH FP inh inactive, PAFAH1B3 inh inactive and Fam108B counter inactive.
For N#Cc1cccc(NC(=O)CSc2ccc3c4c(cccc24)C(=O)c2ccccc2-3)c1 the results were PME-1 primary inactive, PAFAH2 inh 36, PAFAH1B2 inh 30, pPAFAH FP inh inactive, PAFAH1B3 inh 27, Fam108B counter 35 and Fam108b confirm 21.

Screening results (PubChem)
